Active and inactive are the calls of the source. How the calls were made is not given here.

For the experiment, the target named is Thyrotropin receptor (Homo sapiens) (UniProt P16473). In words: Concentration-response assay for inverse agonists of the thyroid stimulating hormone receptor: ELISA activity detection. As to conditions: HEK293-TSHR basal cAMP, ELISA chemiluminescence, 1 h. An excerpt: TSH is an alpha/beta heterodimeric glycoprotein hormone secreted from the anterior pituitary gland which belongs to the glycoprotein hormone family. The actions of TSH are mediated by a seven-transmembrane receptor, which upon TSH binding couples preferentially to the G-alpha (s) protein (Gs), resulting in activation of adenylate cyclase and increase in cyclic adenosine 3', 5' monophosphate (cAMP). The TSH receptor (THSR) is mainly expressed in thyroid follicular cells and regulates their growth and function. This cell based assay was conducted on a TSHR transfected HEK 293 cell line, measuring cAMP stimulation using antibody-based Homogeneous Time Resolved Fluorescence (HTRF). Our goal is to identify small molecules that will inhibit (antagonize) the thyroid-stimulating hormone receptor (TSHR), a member of the 7 transmembrane-spanning receptor (7TMR) family of cell surface receptors. TSHR-mediated hyperthyroidism is important in thyroid pathology. The development of small molecule antagonists of TSHR may lead to therapeutic approaches for TSHR-mediated hyperthyroidism caused by constitutively activating mutations or stimulating auto-antibodies associated with Graves' disease. Graves' disease is the leading cause of hyperthyroidism and is caused by autoantibodies that stimulate TSHR (TsAbs) causing thyroid growth and unregulated overproduction of thyroid hormones and existing treatments have liabilities (agranulocytosis). In addition, TSHRs are known to be expressed in multiple extrathyroidal tissues including bone, brain, kidney, testis, fat and cells of the immune system but the role of the TSHR in these tissues is not clear. Therefore, TSHR antagonists/inverse agonists could be used as probes of extrathyroidal TSHR function. Finally, TSHR inverse agonists, which are a subclass of antagonists that inhibit agonist-independent (or basal or constitutive) TSHR signaling, could be used to inhibit TSH-independent signaling in patients with recurrent or metastatic thyroid cancer who are receiving thyroid hormone to suppress TSH. A confirmatory assay of TSHR inverse agonists was conducted on a HEK 293 cell line stably expressing the TSHR, using an ELISA based cAMP competition assay using cAMP-Screen Direct System (Applied Biosystems, Foster City, CA) to measure cAMP stimulation.
Sequence of Thyrotropin receptor (Homo sapiens) (P16473 whole entry, looked up): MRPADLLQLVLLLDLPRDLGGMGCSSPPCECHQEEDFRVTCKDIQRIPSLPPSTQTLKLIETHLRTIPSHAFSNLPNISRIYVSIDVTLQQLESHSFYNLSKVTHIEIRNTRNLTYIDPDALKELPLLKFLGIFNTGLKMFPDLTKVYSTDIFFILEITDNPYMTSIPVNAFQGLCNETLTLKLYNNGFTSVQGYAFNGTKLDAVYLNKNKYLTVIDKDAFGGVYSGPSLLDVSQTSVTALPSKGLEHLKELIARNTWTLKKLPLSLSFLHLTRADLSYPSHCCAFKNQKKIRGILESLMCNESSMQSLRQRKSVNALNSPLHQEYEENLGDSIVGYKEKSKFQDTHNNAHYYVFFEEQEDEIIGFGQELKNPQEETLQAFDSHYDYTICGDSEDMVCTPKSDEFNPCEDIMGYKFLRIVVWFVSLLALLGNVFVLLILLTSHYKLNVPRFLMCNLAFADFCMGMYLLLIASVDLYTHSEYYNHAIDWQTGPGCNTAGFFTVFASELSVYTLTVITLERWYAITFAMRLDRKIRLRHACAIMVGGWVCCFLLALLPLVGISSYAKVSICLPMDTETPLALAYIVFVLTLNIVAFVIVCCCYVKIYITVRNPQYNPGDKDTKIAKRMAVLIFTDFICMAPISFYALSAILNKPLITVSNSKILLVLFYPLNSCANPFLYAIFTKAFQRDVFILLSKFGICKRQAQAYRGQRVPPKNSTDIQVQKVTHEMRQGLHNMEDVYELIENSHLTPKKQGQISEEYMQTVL
Transiently transfected HEK-EM 293 cells or cells stably expressing TSHRs were seeded into 96-well plates at a density of 7 x10^4 cells per well in DMEM containing 10% FBS. Cells were cultured for 24 h before incubation for 20 min in HBSS/10 mM HEPES (pH 7.4). To determine basal cAMP production, cells were incubated for 1 h at 37 C in a humidified incubator in HBSS/HEPES containing 1mM IBMX (Sigma Chemical Co., St. Louis, MO) in the presence or absence of compound. The levels of cAMP in cells incubated in HBSS/HEPES without IBMX were subtracted in all experiments. After aspiration of the incubation medium, cells were lysed using lysis buffer of the cAMP-Screen Direct system (Applied Biosystems, Foster City, CA). The cAMP content of the cell lysate was determined using the method described in the manufacturer's protocol. The chemiluminescence signal was measured in a VICTOR3 V 1420 multilabel counter (PerkinElmer, Norwalk, CT). The potency (IC50) of the ligands were obtained from dose-response curves by data analysis with GraphPad Prism 4 for Windows.
In general terms: In an ELISA, binding on a coated surface is turned into a signal by an enzyme label.
On to `COc1ccc(C2Nc3ccccc3C(=O)N2Cc2ccccn2)cc1COc1c(C)cccc1C` (stereo unspecified), for which the call was inactive. `COc1ccc(C2Nc3ccccc3C(=O)N2Cc2cccnc2)cc1COc1c(C)cccc1C` (stereo unspecified): the concentration for half-maximal inhibition (IC50) was 7 µM (active).

Regarding `COc1ccc(C2Nc3ccccc3C(=O)N2Cc2ccco2)cc1COc1ccccc1C` (stereo unspecified), the result was inactive.

As to `CCc1cccc(CC)c1OCc1cc(C2Nc3ccccc3C(=O)N2Cc2ccco2)ccc1OC` (stereo unspecified), the half-inhibitory concentration (IC50) is 11 µM (active).

As for `COc1ccc(C2Nc3ccccc3C(=O)N2Cc2ccccc2)cc1COc1c(C)cccc1C` (stereo unspecified), the outcome was inactive. Same read-out and setting: the result for `COc1ccc(C2Nc3ccccc3C(=O)N2Cc2ccco2)cc1CSc1c(C)cccc1C` (stereo unspecified) reads “inactive”; that for `COc1ccc(C2Nc3ccccc3C(=O)N2Cc2cccs2)cc1COc1c(C)cccc1C` (stereo unspecified), “inactive”. For `COc1ccc(C2Nc3ccccc3C(=O)N2Cc2ccco2)cc1COc1c(C)cc(NC(C)=O)cc1C` (stereo unspecified), the IC50 is 6 µM (active). Consider `COc1ccc(C2Nc3cccc(O)c3C(=O)N2Cc2ccco2)cc1COc1c(C)cc(NC(C)=O)cc1C` (stereo unspecified), for which the molecule was called inactive. Turning to `Cc1cccc(C)c1OCc1cccc(C2Nc3ccccc3C(=O)N2Cc2ccco2)c1` (stereo unspecified), the IC50 is 5 µM (active).

On to `COc1ccc(C2Nc3ccccc3C(=O)N2Cc2ccc(C)o2)cc1COc1c(C)cccc1C` (stereo unspecified), for which the molecule was called inactive.

Broadly, the IC50 is the midpoint of a concentration-inhibition curve.
